Experimental data from PubChem BioAssay (NCI).
About 83,000 compounds went through this panel and 20% of them were active in at least one assay; those are over-represented in the sample as a whole.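 A percent growth of 40 corresponds to 60% growth inhibition; 0 means no net growth; -100 means all cells died. Active threshold: below 10.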 Active and inactive are the calls of the source.

Key:
Assay in all cases: NCI-60 one-dose screen, 48 h (100 = growth as untreated, 0 = no growth, -100 = all killed)
RPMI-8226 leukemia = conditions: 10 µM
OVCAR-8 ovarian = conditions: 10 µM
OVCAR-5 ovarian = conditions: 10 µM
OVCAR-4 ovarian = conditions: 10 µM
SK-OV-3 ovarian = conditions: 10 µM
IGROV1 ovarian = conditions: 10 µM
OVCAR-3 ovarian = conditions: 10 µM
HS 578T breast = conditions: 10 µM
NCI/ADR-RES ovarian = conditions: 10 µM
BT-549 breast = conditions: 10 µM
MDA-MB-435 melanoma = conditions: 10 µM
SW-620 colon = conditions: 10 µM
MCF7 breast = conditions: 10 µM unless noted
HCT-116 colon = conditions: 10 µM
HCC-2998 colon = conditions: 10 µM
KM12 colon = conditions: 10 µM
T-47D breast = conditions: 10 µM

Measured: growth

CSc1[nH]c(=O)ncc1F
inactive: RPMI-8226 leukemia 106% | OVCAR-8 ovarian 95.4% | OVCAR-5 ovarian 102% | OVCAR-4 ovarian 102% | SK-OV-3 ovarian 119% | IGROV1 ovarian 110% | OVCAR-3 ovarian 107% | HS 578T breast 103% | NCI/ADR-RES ovarian 99.3% | BT-549 breast 94.1% | MDA-MB-435 melanoma 102% | SW-620 colon 102% | MCF7 breast 96% | HCT-116 colon 98.3% | HCC-2998 colon 96.8% | KM12 colon 104%

Nc1nc2c(c(-c3nc(N)nc4c3CCc3ccccc3-4)n1)CCc1ccccc1-2
inactive: RPMI-8226 leukemia 105% | OVCAR-8 ovarian 56.8% | OVCAR-5 ovarian 113% | OVCAR-4 ovarian 101% | SK-OV-3 ovarian 87.2% | IGROV1 ovarian 109% | OVCAR-3 ovarian 115% | HS 578T breast 80.3% | NCI/ADR-RES ovarian 101% | BT-549 breast 109% | MDA-MB-435 melanoma 109% | SW-620 colon 101% | MCF7 breast 95.4% | HCT-116 colon 105% | HCC-2998 colon 114% | KM12 colon 105%

COc1ccccc1NC(=O)C1=C(C)NC(C)=C(C(=O)Nc2ccccc2OC)C1c1cccc([N+](=O)[O-])c1
inactive: RPMI-8226 leukemia 51.9% | OVCAR-8 ovarian 74.4% | OVCAR-5 ovarian 81.9% | OVCAR-4 ovarian 70.2% | SK-OV-3 ovarian 74.4% | IGROV1 ovarian 69.7% | OVCAR-3 ovarian 82.9% | HS 578T breast 60.9% | NCI/ADR-RES ovarian 66.3% | BT-549 breast 73.6% | MDA-MB-435 melanoma 75.4% | SW-620 colon 88% | MCF7 breast 47.8% | HCT-116 colon 44.9% | HCC-2998 colon 76.9% | KM12 colon 67.3%

O=C(Cc1ccc(OCc2ccccc2)cc1)NCc1ccc2c(c1)OCO2
inactive: RPMI-8226 leukemia 67.7% | OVCAR-8 ovarian 91.1% | OVCAR-5 ovarian 110% | OVCAR-4 ovarian 107% | SK-OV-3 ovarian 82.4% | OVCAR-3 ovarian 58.9% | HS 578T breast 69.8% | NCI/ADR-RES ovarian 47.8% | T-47D breast 86.2% | BT-549 breast 56.1% | SW-620 colon 28.1% | MCF7 breast 44.5% | HCT-116 colon 40.4% | HCC-2998 colon 77.2% | KM12 colon 33.1%
active: MDA-MB-435 melanoma -42.4%

COc1cccc(Sc2ccc([N+](=O)[O-])c3no[n+]([O-])c23)c1
active: RPMI-8226 leukemia 6.99% | OVCAR-3 ovarian -61.9% | SW-620 colon -0.655% | HCT-116 colon -91.4%
inactive: OVCAR-8 ovarian 53% | OVCAR-5 ovarian 60.2% | OVCAR-4 ovarian 67.5% | SK-OV-3 ovarian 77.9% | HS 578T breast 67.9% | NCI/ADR-RES ovarian 42.5% | T-47D breast 40.2% | BT-549 breast 46.8% | MDA-MB-435 melanoma 64.4% | MCF7 breast 39% | HCC-2998 colon 55.4% | KM12 colon 92.3%

CS(=O)CC1=NC(=N)N=C1CS(C)=O (configuration not stated)
inactive: RPMI-8226 leukemia 107% | OVCAR-8 ovarian 99.9% | OVCAR-5 ovarian 111% | OVCAR-4 ovarian 103% | SK-OV-3 ovarian 108% | IGROV1 ovarian 113% | HS 578T breast 89.9% | NCI/ADR-RES ovarian 103% | BT-549 breast 110% | MDA-MB-435 melanoma 109% | SW-620 colon 108% | MCF7 breast 95% | HCT-116 colon 102% | HCC-2998 colon 104% | KM12 colon 108%

CC(=O)CC(=O)N(C)C
inactive: RPMI-8226 leukemia 97.9% | OVCAR-8 ovarian 101% | OVCAR-5 ovarian 104% | OVCAR-4 ovarian 101% | SK-OV-3 ovarian 108% | IGROV1 ovarian 109% | OVCAR-3 ovarian 112% | HS 578T breast 98.3% | NCI/ADR-RES ovarian 100% | BT-549 breast 99.5% | MDA-MB-435 melanoma 98.2% | SW-620 colon 101% | MCF7 breast 94.8% | HCT-116 colon 95.6% | HCC-2998 colon 108% | KM12 colon 102%

CC(C)NC(=O)OCc1c(COC(=O)NC(C)C)c(-c2ccc(Cl)c(Cl)c2)n2c1SCC2
active: OVCAR-5 ovarian -15.6% | IGROV1 ovarian 3.1%
inactive: RPMI-8226 leukemia 36% | OVCAR-8 ovarian 44.7% | OVCAR-4 ovarian 38.2% | SK-OV-3 ovarian 21.9% | OVCAR-3 ovarian 47.2% | HS 578T breast 36.3% | BT-549 breast 21.7% | MDA-MB-435 melanoma 67.2% | SW-620 colon 44.8% | MCF7 breast 32.2% | HCT-116 colon 29.9% | HCC-2998 colon 72.8% | KM12 colon 77.6%

O=C(CCNNC(=O)c1ccncc1)NCc1ccccc1
inactive: RPMI-8226 leukemia 87.2% | OVCAR-8 ovarian 100% | OVCAR-5 ovarian 105% | OVCAR-4 ovarian 96.3% | SK-OV-3 ovarian 104% | IGROV1 ovarian 92.3% | OVCAR-3 ovarian 102% | NCI/ADR-RES ovarian 96.5% | T-47D breast 94.4% | BT-549 breast 134% | MDA-MB-435 melanoma 95.7% | SW-620 colon 96% | MCF7 breast 89.9% | HCT-116 colon 105% | HCC-2998 colon 111% | KM12 colon 97.5%
